# Compound activity as filed in PubChem.
# hgDAF-12 ag: H. glycines DAF-12 receptor agonists, primary screen, cell-based, luminescence, HEK293, GAL4 fusion, UAS-luciferase; Nuclear hormone receptor DAF-12 (Heterodera glycines), GAL4 fusion; HEK293 GAL4-hgDAF12 UAS-luciferase reporter, agonist luminescence; normalized to butyrate control; activation, % at 6.8 µM; 370,000 tested, 1.8% active;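 active means activation above a cutoff set at the mean of all screened compounds plus 3 SD, cut at about 10% in these data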;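 further: 0% = DMSO wells and 100% = sodium butyrate wells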
# hcDAF-12 act: H. contortus DAF-12 nuclear receptor activators, primary screen, cell-based, luminescence, HEK293, lit1-tk-luc reporter; HEK293 hcDAF-12 lit1-tk-luc reporter; 0% DMSO, 100% Δ7-dafachronic acid; activation, % at 6.8 µM; 370,000 tested, 1.4% active; AID 652067, 2013;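 active means activation above the mean of all tested compounds plus 3 SD, cut at about 5.5% in these data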;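 further: 100% = response to 3 µM Δ7-dafachronic acid high control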
# ssDAF-12 act: S. stercoralis DAF-12 nuclear receptor activators, primary screen, cell-based, luminescence, HEK293, GRIP1 co-expression, lit1-tk-luc; HEK293 ssDAF-12/GRIP1 lit1-tk-luc reporter; % of 3 µM dafachronic acid response; activation, % at 6.8 µM; 370,000 tested, 1% active;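 active means activation above the mean over all tested compounds plus 3 SD, cut at about 0.9% in these data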;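 further: 0% = DMSO-only wells and 100% = 3 µM delta7-dafachronic acid wells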
# DAX1 inh-1: DAX1 (NR0B1) inhibitors on StAR promoter, primary screen, cell-based, luminescence, SF-1 (NR5A1), full-length DAX-1 | 370,000 tested, 1.1% active | HEK293T StAR-luciferase reporter, SF-1/DAX-1 repression relief | inhibition, % at 6.8 µM | AID 652010, 2013;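 active means inhibition above the mean over all tested compounds plus 3 SD, cut at about 3.6% in these data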;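 further: 0% = DAX-1 cells with DMSO and 100% = cells lacking DAX-1 with DMSO; higher inhibition means more luminescence from relief of DAX-1 repression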
# DAX1 inh-2: DAX1 (NR0B1) inhibitors, primary screen, cell-based, HEK293, Gal4-DAX1, luciferase luminescence; HEK293 Gal4-DAX1 luciferase reporter; 340,000 tested, 0.99% active; inhibition, % at 6.75 µM;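 active means inhibition above the mean over all tested compounds plus 3 SD, cut at about 4.2% in these data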;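 further: 0% = DAX1-transfected cells with DMSO and 100% = empty-vector control cells with DMSO; inhibition shows as a rise in luminescence from relieved DAX1 repression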
# Target sequence (P51843 207-470 limits assumed): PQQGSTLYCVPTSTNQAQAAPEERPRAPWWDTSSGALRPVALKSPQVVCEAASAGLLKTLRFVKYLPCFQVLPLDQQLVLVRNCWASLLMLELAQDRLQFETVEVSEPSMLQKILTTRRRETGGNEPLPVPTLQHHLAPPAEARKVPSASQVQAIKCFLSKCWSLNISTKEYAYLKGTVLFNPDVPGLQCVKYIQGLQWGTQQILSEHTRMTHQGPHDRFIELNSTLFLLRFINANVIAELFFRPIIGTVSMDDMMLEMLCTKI
# * = called active by the depositor; x = no result given. The list is not random: actives were taken first. Their share in the collection is about 4.1%.
SMILES,hgDAF-12 ag,hcDAF-12 act,ssDAF-12 act,DAX1 inh-1,DAX1 inh-2
O=C(Nc1ccc(Cl)cc1)c1cccs1,12.1*,-0.1,-0.8,-0.2,0.3
O=C(CN1CCC(NC(=O)C2CC2)CC1)Nc1cccc(F)c1,1.4,4.7,0.9*,0.5,0.1
C(=NN=Cc1c[nH]c2ccccc12)c1c[nH]c2ccccc12,3.2,6.1*,-0.1,-0.1,1.4
O=C(CN1C(=O)CCSc2ccccc21)Nc1ccc(Cl)c(Cl)c1,-1.8,-3.1,-0.6,0.6,x
O=C(NC1CCCC1)C1CCN(C(=O)c2ccc(Cl)cc2)CC1,1.2,-0.6,-1.0,0.1,3.8
O=C(CSC1=NS(=O)(=O)c2cc(F)ccc2N1)Nc1ccc(F)cc1,2.4,-1.0,-0.4,-0.7,0.1
Cc1ccc(-c2nc3c4ccccc4ccn3c2Cc2ccccc2C(F)(F)F)cc1,1.9,4.5,0.9*,0.8,x
O=C(NCc1ccccc1)C(c1ccccc1)n1c(-c2ccncc2)nc2ccccc21 (stereo not given),0.3,1.1,-0.9,0.7,x
CCCCOC(=O)c1ccc(NC(=S)N2CCN(c3ncc4c(=O)c(C(=O)O)cn(CC)c4n3)CC2)cc1,-2.7,-2.4,-1.1,-0.1,4.3*
COC(=O)C1=C(C)N(Cc2ccccc2C(F)(F)F)C(=NCC2CC2)NC1c1cccc(F)c1 (stereo not given),-5.7,-2.4,-1.6,-1.2,x
Cc1ccc2c(c1)-c1c(cnn1CC(=O)NCCc1ccc(Cl)cc1)CO2,0.0,-1.6,-1.3,-1.0,x
CCCCOCCCNC(=O)C[C@H]1C[C@@]2(C(=O)OC)C(=C[C@H](C(C)(C)C)O[C@@H]2C)N(Cc2ccccc2)C1=O,0.6,-0.1,-0.9,-1.1,x
COc1ccc(Cl)cc1Nc1cc(C)nc2nc(C)nn12,-2.3,-2.2,-0.8,-0.1,0.5
CNC(C#Cc1ccccc1)c1ccccc1C(F)(F)F (stereo not given),0.5,-1.6,-0.7,x,x
C[C@@H]1COc2cc(NCCCN3CCOCC3)ccc2S(=O)(=O)N1,-0.1,1.2,-0.6,-0.6,x
COC(=O)[C@]12C[C@H](CC(=O)NCc3ccccc3)C(=O)N(Cc3ccccc3)C1=C[C@H](C(C)(C)C)O[C@@H]2C,0.3,-0.1,-1.1,-0.6,x
COCCOC(=O)CSc1ncccc1-c1nc2cc(C)c(C)cc2[nH]1,9.4,3.9,0.7,1.9,-0.6
Cc1cc(C(=O)CSc2nnnn2C)c(C)n1C1CC1,11.8*,1.6,-0.6,1.0,1.8
CCCC1CCC2(CC1)CCC2OC(=O)Nc1ccc2c(c1)OCO2 (stereo not given),4.1,-1.7,-1.9,x,x
Cc1cccc(C(=O)O/N=C(\N)c2ccccn2)c1,-4.2,-0.8,-1.1,-0.3,-3.0
O=C(N/N=C\c1ccc2c(c1)OCO2)c1cncc(Br)c1,2.0,-0.7,-1.3,0.0,-0.7
COc1ccc(NC(=O)N2CCCCC2c2cccnc2)cc1 (stereo not given),11.0*,5.6*,-0.2,0.6,0.0
CCOC(=O)N1CCN(C(=O)CSC2=NS(=O)(=O)c3cc(F)ccc3N2)CC1,0.6,1.5,-1.3,-0.2,4.8*
COc1ccc(NC(=O)c2ccccn2)cc1OC,11.6*,2.5,-0.2,1.1,4.4*
O=C(O)C(CO)N=Cc1c(O)c2ccccc2oc1=O (stereo not given),-1.0,-0.6,-1.2,-0.1,0.7
O=C(Nc1ccc([N+](=O)[O-])cc1)N1CCCCCC1,1.3,0.4,-0.9,4.1*,0.6
